Records with an inconclusive call do not appear. A number with no mark means an inactive call. The source made the active and inactive calls. The call rests on the fitted dose curve; in most records, active means well fitted activation curve with a large enough effect; inconclusive means small, poorly fitted or top-dose-only effect; inactive means no such curve, though single readings can be large or run the other way.
test: qHTS Assay for Rab9 Promoter Activators: Hit Validation Using Renilla Luciferase Read-Out for Rab9; settings: Huh7 Rab9 promoter Renilla luciferase reporter, 24 h; series mostly up to 76.9 µM; activation, negative = inhibition: at the top concentration; on activation, negative = inhibition: % of control where 0% means no effect
Excerpt: Niemann Pick Type C (NPC) is a rare neurodegenerative lipidosis that is characterized by lipid storage in the endosomal/lysosomal system. Treatment modalities for this devastating disease are currently non-existent due to the severe obstacles associated with accessing the central nervous system with proteins or genes. The majority of mutations causing NPC disease are missense mutations that are distributed throughout the length of the NPC1 protein, with the most prevalent being the I1061T allele. Although NPC1 mutant proteins may be functional, they are typically trapped in the ER due to misfolding. […] We have developed and optimized a cell based renilla luciferase reporter assay in 1536 well format for the identification of up-regulators of the mutant Rab9 promoter. This assay presents data on the validation of hits from the primary screen, which used a firefly luciferase read-out. NIH Chemical Genomics Center [NCGC] NIH Molecular Libraries Probe Production centers Network [MLPCN] MLPCN Grant: MH089375 Assay Submitter (PI): Yiannis A. Ioannou
Huh7 cells stably expressing NPC promoter-luciferase will be seeded at 1,500 cells/well in 5 uL in 1,536-well white opaque plates with 23 nL/well of compound in DMSO solution. The assay plates will be incubated at 37 deg C for 24 hours, after which 3 uL/well BriteLite plus luciferase detection reagent mixture (Perkin Elmer) will be added. Luminescence signal will be measured in a ViewLux plate reader (Perkin Elmer) after a 10 minute incubation at the room temperature.
Potency means the concentration at half of the fitted maximal effect.

Structure (SMILES) | Potency | activation, negative = inhibition
COc1ccc([N+](=O)[O-])cc1COc1ccc2c(-c3ccccc3)cc(=O)oc2c1 | 3.28 µM (active) | 
O=C(NNC(=O)C1COc2ccccc2O1)c1ccccc1O (stereo not given) |  | -25.9%
Cc1[nH]n(-c2cccc3ccccc23)c(=O)c1/C=N/c1sc2c(c1C#N)CCC2 |  | -5.17%
Cc1ccc(NC(=O)NC(=O)c2ccccc2)cc1F |  | 3.8%
O=C(NCCc1c[nH]c2ccccc12)C(=O)NCC(c1ccco1)N1CCN(c2ccccc2F)CC1 (stereo not given) |  | -2.24%
Cc1ccc2c(c1)sc1nc(=O)n(-c3ccccc3)c(=O)n12 |  | -16.2%
Cc1ccccc1NC(=O)CSc1ccc(-c2cccnc2)nn1 |  | 11.8%
COc1ccc(/C=C\C(=O)c2c(O)ccc3c(C)cc(=O)oc23)cc1OC |  | -55.5%
COC(=O)c1ccccc1S(=O)(=O)NNC(=O)Nc1ccccc1 |  | 0.761%
COc1ccc(-c2cc(C(=O)Nc3ccccc3F)on2)cc1 |  | -4.41%
COc1ccc(C)cc1N(C(=O)CNC(=O)c1ccco1)C(C(=O)NC1CCCC1)c1cccnc1 (stereo not given) |  | 14.4%
CCOC(=O)c1ccc(-c2nnc(-c3ccc(Cl)cc3Cl)o2)cc1 |  | -1.8%
Cc1ccc(NC(=O)c2cccc(N3C(=O)CCC3=O)c2)nc1 |  | -0.587%
CCC(=O)N1c2ccccc2NC2=C(C(=O)CCC2)C1c1ccc(N(C)C)cc1 (stereo not given) |  | 7.05%
CCOc1ccc(CNC(=O)C2CCCN(S(C)(=O)=O)C2)cc1OC (stereo not given) |  | -1.74%
Cc1nn(CCCC(=O)NCc2ccc(F)cc2)c(C)c1[N+](=O)[O-] |  | -6.9%
COc1ccc(/C=C\c2onc(C)c2S(=O)(=O)N2CCC(C(=O)NCCC(C)C)CC2)cc1 |  | -44.7%
CC(C)(C)C(=O)NC(=S)Nc1ccccc1F |  | -4.64%
CC(C)C1(CCNC(=O)c2cccs2)CCOC(C)(C)C1 (stereo not given) |  | 6.93%
Nc1c(N(CCO)C(=O)/C=C/c2ccco2)c(=O)[nH]c(=O)n1Cc1ccccc1 |  | 5.1%

Structure (SMILES) | Potency | activation, negative = inhibition
CCCC(C)NC(=O)c1ccc(OCc2ccc(Cl)cc2)c(OC)c1 (stereo not given) |  | -18.8%
CC1CC(C)CN(CC(=O)N2CCOCC2)C1 (stereo not given) |  | -3.11%
Cn1c(SCc2ccccc2)nnc1-c1cnccn1 |  | -3.61%
O=C(COc1ccccc1F)Nc1ccc(-c2nc3ccccc3s2)cc1 |  | -35.1%
C=CCOC(=O)N1CCN(c2cccc(C(F)(F)F)c2)CC1 |  | -9.5%
CCOC(=O)C1(Cc2cccc(Cl)c2)CCCN(C(=O)CCSC)C1 (stereo not given) |  | -4.46%
Cc1ccc(C(=O)Nc2nnc(S(=O)(=O)N3CCOCC3)s2)cc1 |  | 3.62%
CC(C)C(NC(=O)c1ccc([N+](=O)[O-])cc1Cl)C(=O)N1CCCC1 (stereo not given) |  | 6.26%
COCCNC(=O)C1CCC(CNS(=O)(=O)c2ccc(F)cc2)CC1 (stereo not given) |  | -3.79%
CCOc1cc(C(=O)N=c2sccn2C)ccc1OC(F)F |  | -5.54%
O=C(CCCOc1ccc(Cl)cc1)N1CCCCC1 |  | -14.9%
COC(=O)c1ccc(NC(=O)c2ccc3nc(C)sc3c2)cc1 |  | -2.81%
CC(Sc1nnc(C(F)(F)F)n1C)C(=O)Nc1ccc(S(N)(=O)=O)cc1 (stereo not given) |  | -0.0442%
COc1ccccc1NC(=S)NCc1ccc(Cl)cc1 |  | -3.88%
C=CCc1ccc(OCCOCCNCCOC)c(OC)c1 |  | -0.15%
O=C(O)C1=CC[C@@H](c2ccc(Cl)cc2)N(S(=O)(=O)c2ccc(Cl)cc2)[C@H]1c1ccccc1 | 14.6 µM (active) | 
CN(C)/C=N/c1c(C#N)cnn1-c1nc2ccccc2s1 |  | -4.94%
CCN(C(=O)COC(=O)c1ccc(C=O)cc1)c1c(N)n(Cc2ccccc2)c(=O)[nH]c1=O |  | 2.17%
FC(F)(F)c1ccc(Nc2nnnc3ccccc23)cc1 |  | -66.4%
COc1ccc(S(=O)(=O)NC(C(=O)NCCc2ccccn2)C(C)C)cc1 (stereo not given) |  | -2.29%

— PubChem BioAssay AID624116 (National Center for Advancing Translational Sciences (NCATS), 2012)
